Laboratory results from PubChem BioAssay.
Unmarked numbers belong to inactive results. Calls of active or inactive are those of the source.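 The calls were made as follows: active = normalized viability below 100% at a tested concentration; inactive = the rest.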

Assay: ovarian cancer cell viability with rucaparib, profiling panel, oncology-focused library, rucaparib conditional (AID 1508598)
Settings: patient-derived ovarian cancer cells, CellTiter-Glo viability, 144 h; at 0.000305 µM; OCI-P5x cells; without rucaparib; active compounds read low

Compound | viability
O=c1[nH]c(=O)n([C@@H]2C[C@H](O)[C@@H](CO)O2)cc1F | 24.9% (active)
COc1cccc2c1C(=O)c1c(O)c3c(c(O)c1C2=O)C[C@@](O)(C(C)=O)C[C@H]3O[C@H]1C[C@H](N)[C@H](O)[C@H](C)O1 | 105%
C[C@]12CC[C@H]3c4ccc(O)cc4CC[C@H]3[C@@H]1CC[C@H]2O | 110%
CC1=C(/C=C/C(C)=C\C=C\C(C)=C/C(=O)O)C(C)(C)CCC1 | 87.1% (active)
CC(C)CC(CC(=O)NO)C(=O)N[C@@H](Cc1ccc2ccccc2c1)C(=O)N[C@@H](C)C(=O)NCCN (stereo partly specified) | 101%
COc1cccc2c1C(=O)c1c(O)c3c(c(O)c1C2=O)C[C@@](O)(C(=O)CO)C[C@H]3O[C@H]1C[C@H](N)[C@@H](O)[C@H](C)O1 | 105%
COc1ccc(C2=N[C@H](c3ccc(Cl)cc3)[C@@H](c3ccc(Cl)cc3)N2C(=O)N2CCNC(=O)C2)c(OC(C)C)c1 | 86.6% (active)
CO[C@H]1C[C@H]2CC[C@@H](C)[C@@](O)(O2)C(=O)C(=O)N2CCCC[C@H]2C(=O)O[C@H]([C@H](C)C[C@@H]2CC[C@H](OC(=O)C(C)(CO)CO)[C@H](OC)C2)CC(=O)[C@H](C)/C=C(\C)[C@@H](O)[C@@H](OC)C(=O)[C@H](C)C[C@H](C)/C=C/C=C/C=C/1C | 85% (active)
O=C(O)c1cc(I)ccc1NC(=O)[C@H](Cc1ccccc1)NCc1ccccc1 | 102%
Nc1ncn([C@@H]2O[C@H](CO)[C@@H](O)[C@@H]2O)c(=O)n1 | 125%
CO[C@H]1C[C@@H]2CC[C@@H](C)[C@@](O)(O2)C(=O)C(=O)N2CCCC[C@H]2C(=O)O[C@H]([C@H](C)C[C@@H]2CC[C@@H](O)[C@H](OC)C2)CC(=O)[C@H](C)/C=C(\C)[C@@H](O)[C@H](OC)C(=O)[C@H](C)C[C@H](C)/C=C/C=C/C=C/1C | 75.2% (active)
CC(=O)OCC(=O)[C@]1(O)[C@H](C)C[C@H]2[C@@H]3CCC4=CC(=O)C=C[C@]4(C)[C@]3(F)[C@H](O)C[C@@]21C | 108%
CC[C@]1(O)C[C@@H]2CN(CCc3c([nH]c4ccccc34)[C@@](C(=O)OC)(c3cc4c(cc3OC)N(C=O)[C@H]3[C@@](O)(C(=O)OC)[C@H](OC(C)=O)[C@]5(CC)C=CCN6CC[C@@]43[C@@H]65)C2)C1 | 90.9% (active)
C[C@@]12CC[C@H]3c4ccc(O)cc4C[C@@H](CCCCCCCCCS(=O)CCCC(F)(F)C(F)(F)F)[C@H]3[C@@H]1CC[C@@H]2O (stereo partly specified) | 107%
CC(=O)O[C@@]1(C(C)=O)CC[C@H]2[C@@H]3C[C@H](C)C4=CC(=O)CC[C@]4(C)[C@@H]3CC[C@@]21C | 101%
CC(=O)O[C@]12CO[C@@H]1C[C@H](O)[C@]1(C)C(=O)[C@H](O)C3=C(C)[C@H](OC(=O)[C@H](O)[C@@H](NC(=O)OC(C)(C)C)c4ccccc4)C[C@](O)([C@H](OC(=O)c4ccccc4)C21)C3(C)C (stereo partly specified) | 106%
CCC1=CC2CN(C1)Cc1c([nH]c3ccccc13)[C@@](C(=O)OC)(c1cc3c(cc1OC)N(C)[C@H]1[C@@](O)(C(=O)OC)[C@H](OC(C)=O)[C@]4(CC)C=CCN5CC[C@@]31[C@H]54)C2 (stereo partly specified) | 2.91% (active)
CC(=O)O[C@H]1C(=O)[C@@]2(C)C([C@H](OC(=O)c3ccccc3)[C@]3(O)C[C@H](OC(=O)[C@H](O)[C@@H](NC(=O)c4ccccc4)c4ccccc4)C(C)=C1C3(C)C)[C@]1(OC(C)=O)CO[C@@H]1C[C@H]2O (stereo partly specified) | 125%

Same assay, conditions: patient-derived ovarian cancer cells, CellTiter-Glo viability, 144 h; at 0.00122 µM; OCI-C5x cells; with rucaparib 10 µM; active compounds read low; 100% = cells with rucaparib alone

Compound | viability
O=c1[nH]c(=O)n([C@@H]2C[C@H](O)[C@@H](CO)O2)cc1F | 111%
COc1cccc2c1C(=O)c1c(O)c3c(c(O)c1C2=O)C[C@@](O)(C(C)=O)C[C@H]3O[C@H]1C[C@H](N)[C@H](O)[C@H](C)O1 | 123%
C[C@]12CC[C@H]3c4ccc(O)cc4CC[C@H]3[C@@H]1CC[C@H]2O | 105%
CC1=C(/C=C/C(C)=C\C=C\C(C)=C/C(=O)O)C(C)(C)CCC1 | 115%
CC(C)CC(CC(=O)NO)C(=O)N[C@@H](Cc1ccc2ccccc2c1)C(=O)N[C@@H](C)C(=O)NCCN (stereo partly specified) | 111%
COc1cccc2c1C(=O)c1c(O)c3c(c(O)c1C2=O)C[C@@](O)(C(=O)CO)C[C@H]3O[C@H]1C[C@H](N)[C@@H](O)[C@H](C)O1 | 94.3% (active)
COc1ccc(C2=N[C@H](c3ccc(Cl)cc3)[C@@H](c3ccc(Cl)cc3)N2C(=O)N2CCNC(=O)C2)c(OC(C)C)c1 | 118%
CO[C@H]1C[C@H]2CC[C@@H](C)[C@@](O)(O2)C(=O)C(=O)N2CCCC[C@H]2C(=O)O[C@H]([C@H](C)C[C@@H]2CC[C@H](OC(=O)C(C)(CO)CO)[C@H](OC)C2)CC(=O)[C@H](C)/C=C(\C)[C@@H](O)[C@@H](OC)C(=O)[C@H](C)C[C@H](C)/C=C/C=C/C=C/1C | 97% (active)
O=C(O)c1cc(I)ccc1NC(=O)[C@H](Cc1ccccc1)NCc1ccccc1 | 129%
Nc1ncn([C@@H]2O[C@H](CO)[C@@H](O)[C@@H]2O)c(=O)n1 | 108%
CO[C@H]1C[C@@H]2CC[C@@H](C)[C@@](O)(O2)C(=O)C(=O)N2CCCC[C@H]2C(=O)O[C@H]([C@H](C)C[C@@H]2CC[C@@H](O)[C@H](OC)C2)CC(=O)[C@H](C)/C=C(\C)[C@@H](O)[C@H](OC)C(=O)[C@H](C)C[C@H](C)/C=C/C=C/C=C/1C | 99.6% (active)
CC(=O)OCC(=O)[C@]1(O)[C@H](C)C[C@H]2[C@@H]3CCC4=CC(=O)C=C[C@]4(C)[C@]3(F)[C@H](O)C[C@@]21C | 121%
CC[C@]1(O)C[C@@H]2CN(CCc3c([nH]c4ccccc34)[C@@](C(=O)OC)(c3cc4c(cc3OC)N(C=O)[C@H]3[C@@](O)(C(=O)OC)[C@H](OC(C)=O)[C@]5(CC)C=CCN6CC[C@@]43[C@@H]65)C2)C1 | 106%
C[C@@]12CC[C@H]3c4ccc(O)cc4C[C@@H](CCCCCCCCCS(=O)CCCC(F)(F)C(F)(F)F)[C@H]3[C@@H]1CC[C@@H]2O (stereo partly specified) | 116%
CC(=O)O[C@@]1(C(C)=O)CC[C@H]2[C@@H]3C[C@H](C)C4=CC(=O)CC[C@]4(C)[C@@H]3CC[C@@]21C | 113%
CC(=O)O[C@]12CO[C@@H]1C[C@H](O)[C@]1(C)C(=O)[C@H](O)C3=C(C)[C@H](OC(=O)[C@H](O)[C@@H](NC(=O)OC(C)(C)C)c4ccccc4)C[C@](O)([C@H](OC(=O)c4ccccc4)C21)C3(C)C (stereo partly specified) | 86.4% (active)
CCC1=CC2CN(C1)Cc1c([nH]c3ccccc13)[C@@](C(=O)OC)(c1cc3c(cc1OC)N(C)[C@H]1[C@@](O)(C(=O)OC)[C@H](OC(C)=O)[C@]4(CC)C=CCN5CC[C@@]31[C@H]54)C2 (stereo partly specified) | 94.4% (active)
CC(=O)O[C@H]1C(=O)[C@@]2(C)C([C@H](OC(=O)c3ccccc3)[C@]3(O)C[C@H](OC(=O)[C@H](O)[C@@H](NC(=O)c4ccccc4)c4ccccc4)C(C)=C1C3(C)C)[C@]1(OC(C)=O)CO[C@@H]1C[C@H]2O (stereo partly specified) | 114%
